The text below walks through data of PubChem BioAssay.

Assay [1] has as its target Cell division control protein 42 homolog (Homo sapiens) (UniProt P60953). In words: activated mutant Cdc42 GTP-binding inhibitors, dose response, biochemical, multiplex bead flow cytometry, Bodipy-FL-GTP (AID 1333;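 active means fitted half-maximal concentration within the tested dose range, moderate curve steepness, a statistically real signal drop, and little compound fluorescence or tag-binding interference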). For orientation: A flow cytometer gives signals particle by particle.
Assay [2] shares this target. In words: wildtype Cdc42 GTP-binding inhibitors, dose response, biochemical, multiplex bead flow cytometry, Bodipy-FL-GTP (AID 1334;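 active means fitted half-maximal concentration within the tested range, moderate curve steepness, significant signal drop, and little compound fluorescence or bead-linkage interference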). As to conditions: bead-based flow cytometry, Bodipy-FL-GTP binding to GST-Cdc42; at 100 µM (top of the series) unless noted.
In assay [3] the target is GTPase HRas (Homo sapiens) (UniProt P01112). The assay can be described thus: inhibitors of GTP binding to wildtype Ras, dose response, biochemical, multiplex bead flow cytometry (AID 1335;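 active means fitted half-maximal concentration within 10 nM to 100 µM, steepness 0.5 to 2, significant signal drop, low assay interference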). To be noted: bead-based flow cytometry, Bodipy-GTP binding to GST-Ras; at 100 µM (top of the series) unless noted.
Assay [4] concerns Ras-related protein Rab-7a (dog), GTP binding. The assay can be described thus: Rab7 GTP binding inhibitors, potency, dose response, biochemical, wildtype, multiplex bead flow cytometry (AID 1336).
The target of assay [5] is Ras-related C3 botulinum toxin substrate 1 (Homo sapiens) (UniProt P63000). In words: wildtype Rac1 GTP binding inhibitors, dose response, biochemical, multiplex bead flow cytometry (AID 1340;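 active means dose curve with midpoint inside tested range, moderate steepness, plateau gap beyond fit error, low compound glow and bead-link interference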). To be noted: GST-Rac1 beads, Bodipy-FL-GTP binding; at 100 µM (top of the series) unless noted.
The target of assay [6] is GTPase HRas (Homo sapiens) (UniProt P01112). The assay can be described thus: activated Ras mutant GTP binding inhibitors, dose response, biochemical, multiplex bead flow cytometry (AID 1341;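 active means dose-response curve with midpoint inside the tested range, moderate steepness, significant amplitude and little compound fluorescence or bead-attachment interference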;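 further: GST-tagged constitutively activated Ras mutant immobilized on beads and multiplexed with other GTPases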).

For part of these data: Results with a measured potency or affinity are listed apart. Active and inactive are the calls of the source. Unless noted, how the calls were made is not given here.

Cell division control protein 42 homolog (Homo sapiens), sequence (P60953 whole entry, looked up): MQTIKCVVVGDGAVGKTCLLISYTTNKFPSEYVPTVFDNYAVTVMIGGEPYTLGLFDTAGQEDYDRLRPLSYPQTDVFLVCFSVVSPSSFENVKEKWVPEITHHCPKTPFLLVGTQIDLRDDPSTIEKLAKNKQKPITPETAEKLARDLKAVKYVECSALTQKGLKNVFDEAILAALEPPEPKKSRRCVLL
GTPase HRas (Homo sapiens), sequence (P01112 whole entry, looked up): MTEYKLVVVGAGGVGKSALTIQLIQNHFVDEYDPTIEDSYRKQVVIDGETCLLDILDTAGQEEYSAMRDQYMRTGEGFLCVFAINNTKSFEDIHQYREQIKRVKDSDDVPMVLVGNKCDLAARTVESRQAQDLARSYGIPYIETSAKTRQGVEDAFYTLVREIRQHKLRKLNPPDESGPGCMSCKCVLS

As to `CCn1cc(C(=O)O)c(=O)c2cc(F)c(N/N=C/c3ccccc3[N+](=O)[O-])cc21`, the result in assay [1], in assay [4] and in assay [6] was inactive. The fluorescence, percent of control (lower = inhibition) in assay [2] was 32.3%. In assay [3], this compound gave a GTP binding, percent of control of 44%. Further, in assay [5], the GTP binding signal, raw median fluorescence (lower = inhibition) (MCF (arbitrary fluorescence units)) was found to be 110.

With `CC(C)Nc1nnc(SCC(=O)Nc2ccc3c(c2)C(=O)c2ccccc2C3=O)s1`, the call in assay [1], in assay [4] and in assay [6] was inactive. For the same compound, in assay [2], the fluorescence, percent of control (lower = inhibition) amounted to 43.2%. In addition, the GTP binding, percent of control in assay [3] stood at 50.9%. The GTP binding signal, raw median fluorescence (lower = inhibition) (MCF (arbitrary fluorescence units)) in assay [5] was 0.

On to `Cc1cccc(Cc2c(C)nc3nc(SCC(=O)O)nn3c2C)c1`, for which the compound was called inactive in assay [1], in assay [4] and in assay [6]. In assay [2], the fluorescence, percent of control (lower = inhibition) was found to be 30.6%. The GTP binding, percent of control in assay [3] came to 81.6%. This compound also showed a GTP binding signal, raw median fluorescence (lower = inhibition) (MCF (arbitrary fluorescence units)) in assay [5] of 227.

Turning to `O=c1c2ccc([N+](=O)[O-])cc2ncn1Cc1ccccc1C(F)(F)F`, the compound was classed as inactive in assay [1], in assay [4] and in assay [6]. In addition, the fluorescence, percent of control (lower = inhibition) in assay [2] is 34.8%. This compound also yielded a GTP binding, percent of control in assay [3] of 72.7%. This compound had a GTP binding signal, raw median fluorescence (lower = inhibition) (MCF (arbitrary fluorescence units)) in assay [5] of 141.

`CCC1CCCCN1S(=O)(=O)c1ccc(NC(=O)CSc2ncccc2C(=O)O)cc1` (stereo not given): the compound was classed as inactive in assay [1], in assay [4] and in assay [6]. The fluorescence, percent of control (lower = inhibition) in assay [2] is 43.1%. This compound also returned a GTP binding, percent of control in assay [3] of 57.5%. This compound had a GTP binding signal, raw median fluorescence (lower = inhibition) (MCF (arbitrary fluorescence units)) in assay [5] of 109.

As for `Oc1ccc(NC(=S)N=Nc2c(O)[nH]c3ccc(Br)cc23)cc1`, the result in assay [1], in assay [4] and in assay [6] was inactive. Also, the fluorescence, percent of control (lower = inhibition) in assay [2] came to 33.1%. This compound also gave a GTP binding, percent of control in assay [3] of 78.4%. Also, the GTP binding signal, raw median fluorescence (lower = inhibition) (MCF (arbitrary fluorescence units)) in assay [5] turned out to be 200.

On to `COc1ccc(/C=N/n2c(N)c(S(=O)(=O)c3cccs3)c3nc4ccccc4nc32)cc1OC`, for which the compound was classed as inactive in assay [1], in assay [4] and in assay [6]. For the same compound, the fluorescence, percent of control (lower = inhibition) in assay [2] came out at 37.1%. In addition, the GTP binding, percent of control in assay [3] worked out at 49.3%. For the same compound, in assay [5], the GTP binding signal, raw median fluorescence (lower = inhibition) (MCF (arbitrary fluorescence units)) came out at 118.

For the compound `COc1cc2nc(/C=C/c3ccc(N(C)C)cc3)sc2cc1SC`, the compound was classed as inactive in assay [1], in assay [4] and in assay [6]. In addition, the fluorescence, percent of control (lower = inhibition) in assay [2] was determined as 121%. In addition, the GTP binding, percent of control in assay [3] came out at 122%. This compound also registered a GTP binding signal, raw median fluorescence (lower = inhibition) (MCF (arbitrary fluorescence units)) in assay [5] of 238.

With `CCCCCCn1nc(C(=O)OCC(=O)c2c(N)n(C)c(=O)n(C)c2=O)c2ccccc2c1=O`, the call in assay [1], in assay [4] and in assay [6] was inactive. Besides, in assay [2], the fluorescence, percent of control (lower = inhibition) was determined as 36%. This compound also returned a GTP binding, percent of control in assay [3] of 80.1%. The GTP binding signal, raw median fluorescence (lower = inhibition) (MCF (arbitrary fluorescence units)) in assay [5] turned out to be 203.

In the case of `CC1(C)Cc2c(sc3c2C2=NCCN2C=N3)CS1`, the compound was classed as inactive in assay [1], in assay [4] and in assay [6]. In addition, in assay [2], the fluorescence, percent of control (lower = inhibition) turned out to be 38.3%. In assay [3], the GTP binding, percent of control came to 86.3%. In addition, the GTP binding signal, raw median fluorescence (lower = inhibition) (MCF (arbitrary fluorescence units)) in assay [5] was 280.

For the compound `Nc1c(C(=O)C2CC2)sc2nc(-c3cccs3)cc(C(F)(F)F)c12`, the compound was classed as inactive in assay [1], in assay [4] and in assay [6]. Further, the fluorescence, percent of control (lower = inhibition) in assay [2] stood at 495%. Also, in assay [3], the GTP binding, percent of control worked out at 441%. This compound also displayed a GTP binding signal, raw median fluorescence (lower = inhibition) (MCF (arbitrary fluorescence units)) in assay [5] of 468.

Regarding `CC(C)NC(=O)C12CC3CC(C1)CC(n1cnc(Cl)n1)(C3)C2`, the call in assay [1], in assay [4] and in assay [6] was inactive. Also, in assay [2], the fluorescence, percent of control (lower = inhibition) is 41.5%. Besides, in assay [3], the GTP binding, percent of control came out at 89.6%. Further, the GTP binding signal, raw median fluorescence (lower = inhibition) (MCF (arbitrary fluorescence units)) in assay [5] was found to be 319.

For `Cc1cccc(CNc2nc(C)ccc2C(=O)O)c1`, the outcome in assay [1], in assay [4] and in assay [6] was inactive. Moreover, in assay [2], the fluorescence, percent of control (lower = inhibition) is 60.7%. Also, in assay [3], the GTP binding, percent of control was 218%. Moreover, the GTP binding signal, raw median fluorescence (lower = inhibition) (MCF (arbitrary fluorescence units)) in assay [5] was 58.

For the compound `CCN(CC)c1ccc(/C=N/OCC(=O)Nc2cccc(C)c2)cc1`, the call in assay [1], in assay [4] and in assay [6] was inactive. Besides, the fluorescence, percent of control (lower = inhibition) in assay [2] was determined as 65.3%. In assay [3], this compound came in with a GTP binding, percent of control of 74.6%. The compound further came in with a GTP binding signal, raw median fluorescence (lower = inhibition) (MCF (arbitrary fluorescence units)) in assay [5] of 0.

As to `COc1cc2c3nnc(-c4ccc(F)cc4)c-3cn(Cc3cccc(F)c3)c2cc1OC`, the outcome in assay [1], in assay [4] and in assay [6] was inactive. Moreover, the fluorescence, percent of control (lower = inhibition) in assay [2] was 38.2%. The same compound yielded a GTP binding, percent of control in assay [3] of 86.4%. Further, the GTP binding signal, raw median fluorescence (lower = inhibition) (MCF (arbitrary fluorescence units)) in assay [5] is 293.
